According to PubChem BioAssay (NCI):
About 79,000 compounds went through this panel and 15% of them were active in at least one assay; those are over-represented in the sample as a whole. The source made the active and inactive calls. Cut-off read from the data, not from the text of the source: active = growth inhibition above about 70%; inactive = the rest. Where a SMILES comes first, the peptide text is derived from it. [ ]: non-standard residue; d: D form. The star is where a group is joined. ξ: configuration not given here. ξF = NC(Cc1ccccc1)C(=O)O; Cbz = O=C(OCc1ccccc1)*; Sar = CNCC(=O)O

Columns and labels:
[1] = NCI Yeast Anticancer Drug Screen. Data for the rad50 strain (AID 155);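 note: 0% = growth of vehicle-only cultures of the same strain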; conditions: S. cerevisiae rad50 strain growth inhibition; at 50.0 µM; hits give high values
Procedure, shortened: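 Growth of the mutant yeast was measured after compound exposure and referenced to vehicle-treated cultures.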

[2] = NCI Yeast Anticancer Drug Screen. Data for the mec2-1 strain (AID 157); conditions: S. cerevisiae mec2-1 strain, at 50.0 µM, hits give high values
Procedure, shortened: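 Vehicle-treated cultures served as reference for growth inhibition of compound-exposed mec2-1 yeast.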

[3] = NCI Yeast Anticancer Drug Screen. Data for the sgs1 mgt1 strain (AID 161);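 note: 0% = growth of cultures given vehicle only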; conditions: S. cerevisiae sgs1 mgt1 strain, at 50.0 µM, hits give high values
Procedure, shortened: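 Test agents were incubated with a DNA-repair-mutant yeast strain. Growth was then read and compared against vehicle-treated controls.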

[4] = NCI Yeast Anticancer Drug Screen. Data for the cln2 rad14 strain (AID 165);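 note: 0% = growth equal to vehicle treated cultures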; conditions: S. cerevisiae cln2 rad14 strain, at 50.0 µM, hits give high values
Procedure, shortened: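 Each compound was tested on cln2 rad14 yeast. Inhibition of growth was calculated against vehicle-exposed controls.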

[5] = NCI Yeast Anticancer Drug Screen. Data for the bub3 strain (AID 167); conditions: S. cerevisiae bub3 mutant strain, at 50.0 µM, hits give high values
Procedure, shortened: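 Whole-cell yeast assay. The mutant strain was incubated with compounds, and growth inhibition was determined by comparison with vehicle-treated cells.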

[6] = NCI Yeast Anticancer Drug Screen. Data for the mlh1 rad18 strain (AID 175); conditions: S. cerevisiae mlh1 rad18 strain growth inhibition; at 50.0 µM; hits give high values
Procedure, shortened: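 Vehicle-treated cultures served as the reference for growth inhibition in a yeast strain carrying DNA damage repair alterations exposed to each compound.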

Measured: growth inhibition

S=C1CC(c2ccccc2)Sc2ccccc2N1 (stereo not drawn)
inactive: [1] -1.45% | [2] 1.85% | [3] 13.9% | [4] 1.8% | [5] 30.3% | [6] -25.6%

O=C(CCN1CCCCC1)C(O)(c1ccccc1)c1ccccc1
inactive: [1] 19.2% | [2] -2% | [3] 24.7% | [4] -6.05% | [5] -10.4% | [6] 14.2%

Cc1cc(=O)[nH]c2cc(NN)ccc12
inactive: [1] 10.2% | [2] -3.85% | [3] 4.85% | [4] -4.35% | [5] -0.45% | [6] 8.55%

CC(=O)n1nc(Cl)c2cccnc2c1=O
inactive: [1] 11.8% | [2] -1.1% | [3] 4.3% | [4] 1.55% | [5] -0.4% | [6] 8.85%

Cc1ccc(Nc2ccc(O)cc2)cc1
inactive: [1] 40.4% | [2] -2.1% | [3] 29.5% | [4] -8.25% | [5] -10.8% | [6] 26%

CN(C)c1ccccc1CCO
inactive: [1] -4.2% | [2] -33.5% | [3] -6.7% | [4] -0.4% | [5] -3.65% | [6] 3.35%

Cc1cc(C)nc(NS(=O)(=O)c2ccc(NC(=O)c3cccc4c(Nc5ccc(S(=O)(=O)N=C(N)N)cc5)c5ccccc5nc34)cc2)n1
inactive: [1] 0.75% | [2] 14.7% | [3] -10.5% | [4] 37.5% | [5] 26.1% | [6] 15.9%

CCN(C=O)c1ccccc1
inactive: [1] 15.7% | [2] -7.55% | [3] -6.95% | [4] -0.8% | [5] 5.95% | [6] 6.55%

CN(CC(=O)NC(Cc1ccccc1)C(=O)O)C(=O)OCc1ccccc1 (stereo not drawn) (Cbz-[Sar]-[ξF]-OH)
inactive: [1] -16.9% | [2] -7.95% | [3] -1.2% | [4] -6.2% | [5] -16.1% | [6] -10.6%

O=c1c2ccccc2nc(-c2ccccc2Cl)n1/N=C/c1ccc(Cl)cc1Cl
inactive: [1] -1.1% | [2] 5.3% | [3] 2.1% | [4] -3.75% | [5] -3.5% | [6] 6.1%

NCCNC(c1ccccc1)C(O)c1ccccc1 (stereo not drawn)
inactive: [1] -8.7% | [2] -0.7% | [3] -1.25% | [4] -33.9% | [5] -41.2% | [6] -4.25%

CSc1ccc(OC(=O)NC2CCCCC2)cc1C
inactive: [1] 7.5% | [2] 22.4% | [3] 13.6% | [4] 6.25% | [5] 28.6% | [6] 14.8%

Cc1cc(=O)[nH]c2nc(N)ccc12
inactive: [1] -9.5% | [2] -8.25% | [3] 11.7% | [4] -24.9% | [5] 7.8% | [6] -18.9%

O=C(O)CCS.[Cu+2]
inactive: [1] -11.8% | [2] -25.3% | [3] -9.05% | [4] -10.7% | [5] -29.9% | [6] -14.8%

CCOc1ccccc1NC(=O)CC1Sc2ccccc2NC1=O (stereo not drawn)
inactive: [1] 24.5% | [2] -14.7% | [3] 15.3% | [4] 2.55% | [5] 3.85% | [6] 21.5%

Nc1ccc(S(=O)(=O)O)c(N)c1
inactive: [1] 10.2% | [2] 9.05% | [3] -3.5% | [4] -0.3% | [5] 13.1% | [6] 3.95%

C/C1=C/C(C)CC(C)OC(=O)C(C)NC(=O)C(Cc2ccc(O)c(I)c2)N(C)C(=O)C(C)NC(=O)C(C)C1 (stereo not drawn)
inactive: [3] 52.4%
active: [1] 92.8% | [2] 93.7% | [4] 90.7% | [5] 92.8% | [6] 91.2%

N#Cc1nc(CC(=O)c2ccncc2)c(CC(=O)c2ccncc2)nc1C#N
inactive: [1] 8% | [2] 11.9% | [3] 35.9% | [4] 13.5% | [5] -10.9% | [6] 53.1%

C[C@@]12CCC(=O)c3coc(c31)C(=O)c1cc3c(cc12)C(=O)C=CC3=O
active: [1] 92% | [2] 93.2% | [3] 93.2% | [4] 91.4% | [5] 92.2% | [6] 91.9%

C/C(=C/c1ccccc1)C(=O)O
inactive: [1] -3.8% | [2] -18.8% | [3] -22% | [4] -20.1% | [5] -20.8% | [6] -2.45%

Cc1ccc([N+](=O)[O-])cc1N=C=O
inactive: [1] -38.5% | [2] -43.9% | [3] -31.1% | [4] -34% | [5] -32.8% | [6] -56.3%

NNC(=S)N/N=C\c1ccnc2ccccc12
inactive: [1] 9.05% | [2] 2.85% | [3] 36.6% | [4] 28.7% | [5] 30.2% | [6] 23.4%

CCOC(=O)C12CCC(C(=O)OCC)(CC13OCCO3)C1(C2)OCCO1
inactive: [1] 11.1% | [2] 9.95% | [3] 10% | [4] 5.55% | [5] 7.35% | [6] 15.9%

CC(=O)OC1CC1(Br)Br (stereo not drawn)
inactive: [1] 6.3% | [2] -15.8% | [3] 18.6% | [4] -37.8% | [5] 6.5% | [6] 5.2%

Cc1ccc(N=Cc2cc(Cl)cc(Cl)c2OC(=O)c2ccccc2)cc1C
active: [1] 81.8% | [2] 91.7% | [3] 91% | [4] 90.2% | [5] 96.5% | [6] 93.3%

CN(C)c1cccc2c1C(=O)C=CC21c2ccc(N(C)C)c3c(N(C)C)ccc(c23)C(c2ccccc2)C1c1ccccc1 (stereo not drawn)
inactive: [1] -6.15% | [2] -11.4% | [3] -4.55% | [4] -27.3% | [5] -31.6% | [6] -8.75%

Cc1cc(C)c(C(=O)c2ccccc2C(=O)c2ccccc2)c(C)c1
inactive: [1] 20.5% | [2] -5.55% | [3] 17.2% | [4] 20.2% | [5] 20.6% | [6] 11.5%

COC(=O)C(Cc1ccccc1)NC(=O)C1CSC(C)(C)N1C=O (stereo not drawn)
inactive: [1] 3.25% | [2] 16.4% | [3] 21.6% | [4] 3.05% | [5] 22.8% | [6] -20.4%

c1ccc2sc(-c3nc4ccccc4s3)nc2c1
inactive: [1] 26.3% | [2] 11.7% | [3] 5.55% | [4] -21.7% | [5] 8.3% | [6] 12.4%

C=C(C)c1nn(-c2ccccc2)c2c1C(=O)CC(C)O2 (stereo not drawn)
inactive: [1] -12.2% | [2] -26.2% | [3] 1.8% | [4] 29.2% | [5] -7.45% | [6] 8.5%

COc1ccc(-c2nnc(Cl)o2)cc1
inactive: [1] -1.95% | [2] 14.8% | [3] -6.75% | [4] -25.9% | [5] -21.1% | [6] -0.5%

O=[N+]([O-])/C(N=Nc1ccc2ccccc2c1Br)=N/Nc1ccc2ccccc2c1Br
inactive: [1] 34.5% | [2] 5.85% | [3] 19.4% | [4] -2.85% | [5] -0.2% | [6] 13.2%

O=C(Nc1ccc([N+](=O)[O-])cc1)Oc1c(Cl)cc(Cl)c(Cl)c1[N+](=O)[O-]
inactive: [1] 43.6% | [2] -18.7% | [3] 57.2% | [4] 25.6% | [5] 2.3% | [6] 60.4%

CCN(CC)/[N+]([O-])=N/OC
inactive: [1] -13.6% | [2] -0.3% | [3] 10.9% | [4] 13.4% | [5] 10.3% | [6] 1.35%

COc1ccc(C2C(Cl)C(=O)N2NC(=O)Cc2ccccc2)cc1 (stereo not drawn)
inactive: [1] -10.6% | [2] -11.9% | [3] -7.3% | [4] 8.95% | [5] -10.9% | [6] 12.6%

O=C(O)CS(=O)(=O)CC(=O)O
inactive: [1] -10.3% | [2] -11.4% | [3] -10.2% | [4] -6.65% | [5] -23.4% | [6] -12.1%

CCOc1ccc(N2C(=O)C(=O)C(C#N)(c3nc4ccccc4o3)C(=O)C2=O)cc1
inactive: [1] 9.25% | [2] 33.7% | [3] 5.95% | [4] 6% | [5] -0.7% | [6] 15.2%

O=C(NCc1ccc(Cl)c(Cl)c1)Nc1ccccc1Cl
inactive: [1] 10.6% | [2] 24.4% | [3] 23.3% | [4] -2.7% | [5] 24.8% | [6] 17.9%
